Test results reported in PubChem BioAssay (NCI).
Values joined by “and” are separate entries in the source; they are usually repeats but may differ in a detail not shown here. Equal values may be shown once. The panel holds about 83,000 compounds, 20% with a hit somewhere; the sample as a whole holds those more often.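 How to read the values: 0–100, growth inhibition (40 = 60% inhibited); 0, no net growth; -100 to 0, cell death (-40 = 40% of starting cells died; -100 = all dead).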 Active and inactive are the calls of the source. The calls were made as follows: active = growth percent below 10; inactive = the rest.

The compounds below were run on SK-MEL-2 melanoma (assay: NCI-60 one-dose screen, 48 h (100 = growth as untreated, 0 = no growth, -100 = all killed)). Settings: 10 µM unless noted.

How did the growth turn out when CN(C)c1ccc(C(Cc2ccc3ccccc3n2)Cc2ccc3ccccc3n2)cc1 was run?
The growth was 70% (inactive) and 88.5% (inactive).

How did the growth turn out when Cc1ccc(S(=O)(=O)Nc2ccc3cc([N+](=O)[O-])ccc3c2[N+](=O)[O-])cc1 was run?
The growth was 99.7% (inactive) and 87.5% (inactive).

How did the growth turn out when NS(=O)(=O)c1cc2c(cc1Cl)NC(C(Cl)Cl)NS2(=O)=O (centres undefined) was run?
Its growth is 104% (inactive) and 135% (inactive).

With Nc1ccccc1Nc1ccccc1 as the compound, how does the growth read?
Its growth is 133% (inactive) and 78.1% (inactive).

For c1ccc2c(CC3=NCCN3)cccc2c1, which growth is on record?
Its growth is 132% (inactive) and 110% (inactive).

Which growth does the source give for Clc1ccc(NC(Nc2ccc(Cl)cc2)C(Cl)(Cl)Cl)cc1 here?
Its growth is 85.6% (inactive) and 95.8% (inactive).

CCOc1ccc2c(S(=O)(=O)O)cccc2c1[N+](=O)[O-] was tested. Which growth did it give?
Its growth is 117% (inactive) and 109% (inactive).

CCN(CC)CCCC(C)N(Cc1ccccc1)CC(O)c1ccc(Cl)cc1 (centres undefined) was tested. Which growth did it give?
Its growth is 105% (inactive) and 103% (inactive).

Cn1cnc([N+](=O)[O-])c1Sc1ncnc2nc[nH]c12 was tested. Which growth did it give?
The growth was 57.7% (inactive) and 74.8% (inactive).

Nc1nc2ncc(CNc3ccc(C(=O)N[C@@H](CCc4nn[nH]n4)C(=O)O)cc3)nc2c(=O)[nH]1 was tested. Which growth did it give?
Its growth is 105% (inactive) and 104% (inactive).

For Oc1c(Cl)cc(Cl)cc1Sc1cc(Cl)cc(Cl)c1O, which growth is on record?
The growth was -21.7% (active) and -41% (active) and 79.7% (inactive).

Which growth does the source give for O=S1(=O)CC(Br)C(Br)C1 (centres undefined) here?
Its growth is 82.4% (inactive) and 83.3% (inactive).

For CN(C)c1ccc2nc3ccc(N)cc3[n+](-c3ccccc3)c2c1, which growth is on record?
Its growth is 58.2% (inactive).

What follows are compounds tested on EKVX NSCLC in the same assay as above. Settings: 10 µM unless noted.

For COc1cc2c(c(OC)c1OC)-c1ccc(OC)c(=O)cc1[C@@H](NC(C)=O)CC2, which growth is on record?
The growth was 42.2% (inactive) and 34.6% (inactive) and 35.8% (inactive).

For CCN(CC)CCCC(CNc1ccnc2cc(Cl)ccc12)c1ccc(Cl)cc1 (centres undefined), which growth is on record?
The growth was -3.66% (active) and 12.1% (inactive).

For COc1ccc(/C(C#N)=C/c2ccccn2)cc1, which growth is on record?
The growth was 90.1% (inactive) and 99.5% (inactive).

Which growth does the source give for CCN(CC)C(=S)SSC(=S)N(CC)CC here?
Its growth is 89.1% (inactive) and 113% (inactive).

For Nc1ccc(N=Nc2ccc(S(=O)(=O)O)cc2)cc1S(=O)(=O)O, which growth is on record?
The growth was 96.3% (inactive) and 109% (inactive).

CCN(CC)CCOc1ccc2c(c1)C(=O)c1cc(OCCN(CC)CC)ccc1-2 was tested. Which growth did it give?
Its growth is 90.5% (inactive) and 59% (inactive).

Which growth does the source give for O=C1OC2(c3ccccc31)c1ccc(O)c(O)c1Oc1c2ccc(O)c1O here?
The growth was 105% (inactive) and 128% (inactive).

Which growth does the source give for O=S(=O)(Nc1ccccc1)C1CCCCC1 here?
The growth was 104% (inactive) and 97.2% (inactive).

With CCNC(=O)Nc1ccc(-c2nc3c(c(N4CCOC[C@@H]4C)n2)CCN(C2COC2)C3)cc1 as the compound, how does the growth read?
The growth was 46.8% (inactive) and 17.4% (inactive).

How did the growth turn out when CC(C)Cc1ccc(C(C)C(=O)NCc2ccc(Cn3c(=O)sn(CCCCl)c3=O)cc2)cc1 (centres undefined) was run?
Its growth is 89.3% (inactive) and -64.7% (active).

With OCc1ccccn1 as the compound, how does the growth read?
Its growth is 110% (inactive).

How did the growth turn out when Nc1ncnc2c1ncn2C1CC(O)C(CO)O1 (centres undefined) was run?
Its growth is 100% (inactive) and 118% (inactive).

How did the growth turn out when CCCCCCCCCCCCCCCc1cc(O)ccc1N was run?
The growth was 86.6% (inactive) and 85.6% (inactive).

With Cc1ccc2nc3c(nc2c1)-c1cccc2cccc-3c12 as the compound, how does the growth read?
Its growth is 71.4% (inactive).

With O=[N+]([O-])c1ccc(/C=N\NC(=S)Nc2ccc(F)cc2)cc1 as the compound, how does the growth read?
Its growth is 91.9% (inactive) and 102% (inactive).

Which growth does the source give for CCN(CC)C(=O)c1cccnc1 here?
Its growth is 112% (inactive).

Which growth does the source give for CN1CCN(CCC=C2c3ccccc3Sc3ccc(S(=O)(=O)N(C)C)cc32)CC1 here?
The growth was 80.1% (inactive) and 84.8% (inactive).

For Oc1nc(NCCc2ccccc2)sc1/C=C1\C=Nc2ncccc21, which growth is on record?
The growth was 40.9% (inactive) and 46% (inactive).

COc1cc2nc(N3CCN(C(=O)C4COc5ccccc5O4)CC3)nc(N)c2cc1OC (centres undefined) was tested. Which growth did it give?
Its growth is 97.5% (inactive).

For c1ccc2cc(C[n+]3ccn(Cc4ccc5ccccc5n4)c3)ccc2c1, which growth is on record?
The growth was 15.9% (inactive) and 69% (inactive).

O=C(N/N=C/c1cccc2ccccc12)C1CC1 was tested. Which growth did it give?
The growth was 72.5% (inactive) and 53% (inactive).
